# Bioassay records: PubChem, National Center for Advancing Translational Sciences (NCATS)
# BAZ2B block: inhibitors of human BAZ2B bromodomain. hit rate 4.4% among 360,000. Q9UIF8. AlphaScreen BAZ2B-H3K14Ac peptide displacement. Potency, µM (doses to about 114 µM), for the others: top-dose activity change, negative = inhibition, actives largely listed as inhibitors; note: % is set by controls: 0 for no effect and ±100 for the full control effect; nearly all actives have a fitted effect of over 60% in size
#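 Complex of BAZ2B and biotin-H3K14Ac (50 nM apiece) forms over 30 min at RT, then faces library compounds up to 110 uM for another 30 min; AlphaScreen beads added, 20 min dark incubation, luminescence read.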
# G9a inh: G9a (human) methyltransferase inhibition. Q96KQ7. G9a H3K9 monomethylation, AlphaScreen, 2 h. Potency, µM (titrated, usually from 102 µM), for the others: at the highest dose activity, negative = inhibition, actives largely listed as inhibitors. hit rate 8.8% among 350,000. AID 504332; note: % is set by controls: 0 for no effect and ±100 for the full control effect; nearly all actives have a fitted effect of over 75% in size
#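 AlphaScreen detection with an anti-monomethyl H3K9 antibody quantified product after a 2 h room-temperature reaction containing 500 nM biotinylated H3K9 peptide, 20 µM SAM and 20 nM enzyme, which had been preincubated 15 min with compound.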
# HP1b binding inh: HP1-beta chromodomain-methylated histone interaction inhibition; hit rate 0.56% among 390,000; Potency, µM (series often up to 114 µM), for the others: at the top dose activity change, negative = inhibition, actives largely listed as inhibitors; P83916; AlphaScreen HP1-beta / biotin-H3K9me3 peptide binding; note: nearly all actives have a fitted effect of over 70% in size
#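 AlphaScreen: HP1-beta (50 nM) preformed 30 min with biotin-H3(1-18)K9me3 peptide (50 nM) in PBS pH 7.4, 0.01% Tween-20. Compound added for 30 min at RT, then streptavidin donor/nickel chelate acceptor beads (10 ug/mL) for 30 min.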
# L3MBTL1 block: L3MBTL1 (human) inhibition; Q9Y468; hit rate 0.66% among 230,000; AlphaScreen L3MBTL1–H3K9me1 peptide binding; Potency, µM (series often up to 57.1 µM), for inactives: at the top dose activity, negative = inhibition, actives largely listed as inhibitors; note: % is set by controls: 0 for no effect and ±100 for the full control effect; nearly all actives have a fitted effect of over 60% in size
#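 L3MBTL1 (50 nM) pre-complexed 30 min with biotinylated H3(1-15)K9me1 peptide (75 nM), then compounds added for 30 min at room temperature; AlphaScreen streptavidin donor/nickel chelate acceptor beads (10 ug/mL final) read after 30 min dark incubation.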
# JMJD2A Tudor inh: JMJD2A Tudor domain (human) inhibition. Potency, µM (highest dose often 114 µM), for the others: at the top dose activity change, negative = inhibition, most hits filed as inhibitors. hit rate 4.4% among 390,000. AlphaScreen JMJD2A-Tudor / H3K4me3 peptide binding. O75164; note: % is set by controls: 0 for no effect and ±100 for the full control effect; nearly all actives have a fitted effect of over 50% in size
# Target sequence (O75164 whole entry, looked up, the tested form may be a part): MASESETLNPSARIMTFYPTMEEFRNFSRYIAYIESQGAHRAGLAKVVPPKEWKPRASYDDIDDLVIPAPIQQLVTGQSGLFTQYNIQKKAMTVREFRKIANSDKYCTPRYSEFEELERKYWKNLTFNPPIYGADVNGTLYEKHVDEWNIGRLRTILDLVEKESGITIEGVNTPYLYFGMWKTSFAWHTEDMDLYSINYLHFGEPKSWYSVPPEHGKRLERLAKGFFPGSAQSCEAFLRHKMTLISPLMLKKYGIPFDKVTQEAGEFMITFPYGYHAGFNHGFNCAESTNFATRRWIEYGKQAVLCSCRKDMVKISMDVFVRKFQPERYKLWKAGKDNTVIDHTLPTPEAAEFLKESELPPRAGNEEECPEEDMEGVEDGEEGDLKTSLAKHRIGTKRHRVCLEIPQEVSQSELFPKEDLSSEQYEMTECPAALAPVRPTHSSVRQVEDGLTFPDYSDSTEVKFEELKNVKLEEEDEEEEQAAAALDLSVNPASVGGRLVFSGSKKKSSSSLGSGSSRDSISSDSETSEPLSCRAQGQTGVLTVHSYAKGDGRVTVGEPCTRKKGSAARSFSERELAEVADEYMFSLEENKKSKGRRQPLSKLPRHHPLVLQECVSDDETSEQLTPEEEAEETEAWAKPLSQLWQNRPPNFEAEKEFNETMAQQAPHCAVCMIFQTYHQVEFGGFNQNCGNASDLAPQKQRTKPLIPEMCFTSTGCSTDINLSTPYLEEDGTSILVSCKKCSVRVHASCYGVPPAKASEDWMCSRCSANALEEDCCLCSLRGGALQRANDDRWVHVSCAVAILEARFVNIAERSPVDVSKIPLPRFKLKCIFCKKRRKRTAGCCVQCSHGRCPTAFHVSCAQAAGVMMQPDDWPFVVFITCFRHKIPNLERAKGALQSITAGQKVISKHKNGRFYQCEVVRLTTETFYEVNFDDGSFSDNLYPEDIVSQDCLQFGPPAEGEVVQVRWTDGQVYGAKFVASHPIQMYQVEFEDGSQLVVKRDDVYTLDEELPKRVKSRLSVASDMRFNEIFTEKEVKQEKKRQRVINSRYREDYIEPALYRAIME
# Sfp inh: blocks B. subtilis Sfp PPTase activity; Q9F4F7; hit rate 3.5% among 310,000; Biochemical Sfp PPTase activity, qHTS; Potency, µM, for inactives: largest response in the series, negative = inhibition, most hits filed as inhibitors;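 note: the enzyme is Sfp with the accession as filed and its product quenches rhodamine fluorescence; 0% = enzyme reaction without inhibitor and -100% = no enzyme wells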
#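 Reaction rates are the 30-min fluorescence difference (ex 525, em 598 nm) in wells containing 15 nM Sfp, 5 uM rhodamine-CoA and 12.5 uM BHQ-2-YbbR at pH 7.6 with 10 mM MgCl2.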
# * marks the source's active call; other numbers are inactive results; u = inconclusive; x = no result given; [ ] = dose if it differs, or a comment. Hits are enriched below; roughly 12% of the tested compounds scored in any of these assays. Calls come from the whole dose curve; as a rule, active = well fitted curve in the direction sought with a large enough effect; inconclusive = small, poorly fitted or top-dose-only effect, or another doubt; inactive = no such curve, though single readings can be large; an effect the other way counts as inactive or inconclusive. Potency is the fitted concentration of half-maximal effect.
SMILES,BAZ2B block,G9a inh,HP1b binding inh,L3MBTL1 block,JMJD2A Tudor inh,Sfp inh
COc1cc(OC)cc(-c2sc3ccc(OC)cc3c2C#CCCO)c1,u,-2%[0.501 µM],43%,0%,-30%,x
CCOC(=O)c1c(S(=O)(=O)N2CCCC(C(=O)N3CCN(c4cccc(C)c4C)CC3)C2)c(C)n(C)c1C (stereo not given),u,-38%[59 µM],5%,x,u,x
Cc1c(C(=O)NCc2ccccc2Cl)sc2nc3n(c(=O)c12)CCC3,-38%,-29%[59 µM],10%,x,-23%,x
COCCCN1C(=O)C(O)=C(C(C)=O)C1c1ccccn1 (stereo not given),-34%,u,-3%,6%,79µM*,8%
O=C(CSc1nccn1Cc1ccccc1)NCc1ccco1,u,u,9%[57 µM],x,u,x
COc1ccc(Nc2c(-c3ccc(C)o3)nc3ccc(Cl)cn23)cc1,-1%,-12%[59 µM],34%,x,-4%,x
O=C1Nc2ccccc2C1=Nc1ccc(F)cc1,-4%,-9%,u,x,-24%,20%
Cc1cccc(C(=O)OCc2cc(=O)oc3c(C)c(C)ccc23)c1O,-21%,40µM*,32%,x,-7%,13%
COc1ccc(NC(=O)CSc2cn(CCNC(=O)c3c(F)cccc3F)c3ccccc23)cc1,-4%,-27%[59 µM],41%,x,-8%,x
C/C(=N\NC(=O)c1cccc(N/N=C(\C)c2ccco2)c1)c1ccco1,-30%,35µM*,-1%,-29%,u,5%
C/C(=N\NC(=O)c1ccccn1)c1ccc(Cl)cc1,u,x,30%,-11%,-23%,89µM*
Cc1ccc(/C=C/c2nc3ccccc3s2)s1,215%,10%[2.33 µM],469%,x,332%,-7%
CSc1cccc(Nc2ccc(S(=O)(=O)N3CCOCC3)cc2[N+](=O)[O-])c1,u,u,-14%,-30%,u,x
CSc1nsc(/C=C/Nc2ccc(Cl)cc2)c1C#N,u,-18%[12.7 µM],11%,-8%,-29%,-3%
Cc1nc(C)c(-c2ccc(SCC(=O)Nc3cccc(F)c3)nn2)s1,-16%,22µM*,38%,x,u,-2%
Cc1cc2cc(CN(Cc3cccs3)S(=O)(=O)c3ccc4c(c3)OCCO4)c(=O)[nH]c2cc1C,3%,-5%,33%,-10%,-5%,7%
Cc1ccccc1NC(=O)c1cc(N)ccc1N1CCCCC1,u,32µM*,-5%,-11%,u,-16%
O=C(CSc1nccn1Cc1ccccc1)Nc1ccc2c(c1)OCCO2,u,-7%[59 µM],-2%[57 µM],x,-33%,x
Cc1ccc(C(=O)CSc2ccc(-c3cccnc3)nn2)cc1,-1%,-4%,44%,x,-22%,6%
CCCNC(=O)Nc1ccccc1SC,-18%,40µM*,20%,5%,-16%,-15%
O=C(COc1ccc([N+](=O)[O-])cc1)Nc1nc(-c2ccccn2)cs1,56µM*,35µM*,9%,u,28µM*,x
CCOc1ccccc1N1CCN(Cc2cc3c(cc2[N+](=O)[O-])OCO3)CC1,u,71µM*,-14%,-17%,u,-19%
CCc1nn2c(=O)cc(COc3cccc(NC(=O)c4ccco4)c3)nc2s1,u,x,13%,x,25µM*,11%
COc1cc(CCC(=O)Nc2c(C(=O)N3CCN(c4ccccc4OC)CC3)oc3ccccc23)on1,u,x,21%,x,u,1%
CCOC(=O)N1CCN(S(=O)(=O)c2ccc(C(=O)Nc3nc4ccc(F)cc4s3)cc2)CC1,-7%,-9%,28%,6%,0%,-6%
SMILES,BAZ2B block,G9a inh,HP1b binding inh,L3MBTL1 block,JMJD2A Tudor inh,Sfp inh
O=C1NC(=S)SC1=C1CCCCCC1,u,u,10%,-12%,-19%,35µM*
COc1ccc(-c2noc3c2-c2nc(-c4c(F)cccc4F)sc2CC3)cc1,-23%,32µM*,15%,4%,-17%,-16%
CC(C)N=c1cc2n(-c3ccc(Cl)cc3)c3ccccc3nc-2cc1Nc1ccc(Cl)cc1,x,2.5µM*,4.5µM*,x,7.1µM*,u
COc1ccc2nc(C)cc(Nc3ccc(Cl)c(Cl)c3)c2c1,-1%,-4%[59 µM],28%,x,-23%,x
CCC(CO)Oc1cc(NCc2ccc(F)cc2)c2ncn(C(C)C)c2c1 (stereo not given),x,x,u,u,56µM*,x
COc1cccc(N2CC(NC(=O)C3CCCCC3)CC2=O)c1 (stereo not given),-14%,-14%[59 µM],44%,x,-9%,x
Cc1noc(C)c1S(=O)(=O)N1CCc2nc(-c3ccccc3)c3c(c2C1)CO[C@@H](C)C3,x,x,x,x,x,-19%
CCc1ccc(-n2c(=O)c3c(C)c(C(=O)N(C)C)sc3n(Cc3ccccc3F)c2=O)cc1,-29%,2%[59 µM],18%,x,-19%,x
COc1ccc(-c2noc(CCC(=O)NC3CCCCCC3)n2)cc1,2%,8%,31%,x,-13%,9%
Cc1ccc(NC(=S)c2ccc3ccccc3n2)c(C)c1,13µM*,8.9µM*,11µM*,x,u,22µM*
CCCCC[C@H](O)/C=C/[C@@H]1[C@H]2C/C(=C/CCCC(=O)O)O[C@H]2C[C@H]1O,x,-40%[12.7 µM],x,x,x,30%
CCOc1ccc(NC(=O)CSc2nc3c(oc4ccccc43)c(=O)n2CCOC)cc1,-1%,-29%[59 µM],13%,x,-3%,x
O=C(Nc1ccccc1C(=O)OCc1cc(=O)n2nc(C3CC3)sc2n1)c1cccc(Cl)c1,-9%,14%[59 µM],4%,x,-8%,x
Cc1csc2c(=O)sc(NC(=O)c3cccs3)nc12,50µM*,u,1%,x,-28%,0%
Cc1ccc(-c2cc(C(=O)O)n[nH]2)o1,-5%,-4%[12.7 µM],14%,5%[11.4 µM],25µM*,-6%
CN(CC(=O)Nc1cccc(F)c1)C(=O)c1ccc(N2CCCCCC2)c([N+](=O)[O-])c1,u,u,u,-22%,u,x
O=C(c1cc(=O)[nH]c2ccccc12)N(Cc1nnc(-c2ccccc2Cl)o1)C1CC1,8%,50µM*,43%,-3%,-7%,x
CCCN(CCC)C(=O)Cn1c(=O)n(-c2ccc(CC)cc2)c(=O)c2c3c(sc21)CCC3,13%,6%[59 µM],24%,x,-12%,x
Nc1cccc2c(O)cccc12,x,x,-5%,x,-29%,x
Cc1ccc(C)n1NC(=O)c1ccco1,-1%,40µM*,16%,-3%,-15%,16%
O=C(O)c1ccc(Nc2ncc([N+](=O)[O-])cc2[N+](=O)[O-])cc1,u,45µM*,-3%,-11%,-21%,-20%
CCc1nc2oc3cc(OC)ccc3c(=O)c2c(=O)n1-c1ccccc1,5%,-7%[12.7 µM],14%,x,u,4%
Fc1ccc(NC(=S)N2CCCc3ccccc32)cc1,u,40µM*,-17%,-7%,-26%,-20%
CN(C)CCCNc1ncnc2ccc(-c3ccc4c(c3)OCO4)cc12,x,x,x,x,-11%,x
